# Laboratory results: PubChem BioAssay (NCATS)
# Results filed as inconclusive are left out. Entries that show only a call come without a potency. Calls of active or inactive are those of the source. Calls follow the shape of the dose curve; as a rule, active = well fitted cell-killing curve with a large enough effect; inconclusive = small, poorly fitted or top-dose-only effect; inactive = flat fitted curve, though single readings scatter.
# Test: Cell Viability - LYMP2-019 (AID 973); also: nearly all actives have a fitted effect of over 55% in size
# Settings: LYMP2-019 lymphoblastoid cell line viability; series mostly up to 92.2 µM
# From the text: NIH Chemical Genomics Center [NCGC]
# NIH Molecular Libraries Screening Centers Network [MLSCN]
# National Institutes of Environmental Health Sciences [NIEHS]
# National Toxicology Program [NTP]
# We have developed a 1536-well cell-based assay for quantitative high throughput screening (qHTS) against a number of cell lines to determine in vitro cytotoxicity of small molecules. This particular assay uses a human lymphoblastoid cell line (LYMP2-019) purchased from Coriell Institute for Medical Research.
# NCGC Assay Protocol Summary:
# The CellTiter-Glo luminescent cell viability assay (Promega) is a homogeneous method to measure the number of viable cells in culture. The end point readout of this assay is based on quantitation of intracellular ATP, an indicator of metabolic activity, using the luciferase reaction. Luciferase catalyzes the oxidation of beetle Luciferin to oxyluciferin and light in the presence of ATP. The luminescent signal is proportional to amount of ATP present.
# Using the CellTiter-Glo luminescent cell viability assay, the amount of cellular ATP was measured in the lymphoblastoid cell line with complete culture medium following compound treatment for 24 hours. The assay was performed in opaque white Kalypsys 1536-well plates. In the screen, tetraoctylammonium bromide was used as positive control. Library compounds were measured for their ability to cause acute toxicity in the cell line, as reflected by a decrease in intracellular ATP levels, in a concentration-dependent manner. […] AC50 values were determined from concentration-response data modeled with the standard Hill equation.
# qHTS protocol for CellTiter Glo lymphoblastoid cellular assay
# [Step] [Parameter] [Value] [Description]
# 1. Reagent; 5 uL; 2500 lymphoblastoid cells/well
# 2. Time; 5 hr; 37 C incubation
# 4. Controls; 23 nL; Tetraoctylammonium bromide 6.4pM to 92 uM
# 5. Time; 24 hr; 37 C incubation
# 6. Reagent; 5 uL; CellTiter Glo reagent
# 7. Time; 30 min; Room Temperature
# 8. Detection; Luminescence; Viewlux plate reader
# Keywords: cell viability, cytotoxicity, lymphoblastoid cell line, luminescence, NTPHTS, NTPHTS_NCGC, NIEHS, DSSTox, MLSMR, MLSCN, NIH Roadmap, qHTS, NCGC
# Potency is read from the fitted curve at half-maximal effect.
row,Structure (SMILES),Potency
1,CCCCCCCC(=O)O,inactive
2,O=C(O)CCC(=O)C(=O)O,inactive
3,CC(O)CO (centres undefined),inactive
4,CCCCCCCC/C=C\CCCCCCCC(=O)O,inactive
5,CCCCC/C=C\C/C=C\CCCCCCCC(=O)O,inactive
6,IC(I)I,inactive
7,O=CCCCC=O,25.1 µM (active)
8,O=S(=O)(O)O,inactive
9,CCOc1ccc2c(c1)C(C)=CC(C)(C)N2,inactive
10,CCOC(C)=O,inactive
11,CC1=C2[C@@H]([C@H](C)CC[C@H]2/C=C(\C)C(=O)O)[C@H](O)C1,inactive
12,Nc1ccn([C@H]2CS[C@@H](CO)O2)c(=O)n1,inactive
13,Cc1ccccc1,inactive
14,CC(C)=O,inactive
